A549 tox-1 = kills or reduces viability of A549 cells in Nrf2 counter-screen; A549 ARE-Fluc cells, CellTiter-Fluor viability, 18-24 h; Potency, µM (doses to about 46 µM), for inactives: top-dose activity change, negative = cytotoxicity, usual class: inhibitors; 390,000 tested, 0.16% active; AID 504648; note: potency is the fitted concentration of half-maximal effect; % is set by controls: 0 for no effect and ±100 for the full control effect
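Cytotoxicity counterscreen: CellTiter-Fluor fluorescence was measured in A549 ARE_Fluc cells after 18-24 h of compound exposure in a concentration series. The subsequent BugLite luminescent read reports ARE-luciferase activity.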
IL-2 act = activators of IL-2; IL-2 activation reporter assay, cell-based qHTS; stimulated with anti-CD3/CD4/CD28 beads; in transgenic mouse T cells; AID 652025; activation, % (series mostly up to about 46 µM); 360,000 tested, 0.065% active; in the data active = activation above about 50%; inconclusive = mostly about 30% to 49%; note: 0% is about no effect
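Screening format: compound pinned onto unstimulated transgenic mouse T cells, 60 min incubation, then anti-CD3/anti-CD4/anti-CD28 bead stimulation for 18 hours at 37 degrees C, followed by EGFP and DsRed detection.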
Nrf2 inh = blocks Nrf2 signaling; A549 ARE-Fluc reporter, luciferase luminescence, 18-24 h; Potency, µM (series often up to 46 µM), for the others: at the top dose activity change, negative = inhibition, actives largely listed as inhibitors; 360,000 tested, 2.1% active; AID 504444; note: potency is the fitted concentration of half-maximal effect; % is set by controls: 0 for no effect and ±100 for the full control effect; nearly all actives have a fitted effect of over 60% in size
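Nrf2 activity is the BugLite luminescence, read 15 min after reagent at room temperature, following CellTiter-Fluor cytotoxicity readout (30 min, 37C). Compound titrations were applied for 18-24 h to 5000 A549 ARE_Fluc cells/well in 5% FBS OPTI-MEM.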
Nrf2 activator = Nrf2 pathway activation; AID 624171; AREc32 ARE-luciferase reporter (MCF7-derived line), luminescence, 24 h; Potency, µM (series often up to 46.1 µM), without a hit: top-dose activation, usual class: activators; 410,000 tested, 0.31% active; note: potency is the fitted concentration of half-maximal effect; % of control where 0% means no effect; nearly all actives have a fitted effect of over 65% in size
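Each well held 1000 AREc32 cells, which were incubated with compound for 24 hr at 37 deg C after overnight attachment, and ARE reporter activity was quantified by firefly luciferase luminescence.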
FLuc counter 3 = blocks purified firefly luciferase in Nrf2 counterscreen | purified firefly luciferase, luminescence inhibition | 1,400 tested, 4% active | shares compounds with Nrf2 inh | Potency, µM (highest dose often 57.5 µM), for the others: at the highest dose activity change, negative = inhibition, actives largely listed as inhibitors; note: potency is the fitted concentration of half-maximal effect; % is set by controls: 0 for no effect and ±100 for the full control effect; nearly all actives have a fitted effect of over 65% in size
Target sequence (P08659 whole entry, looked up): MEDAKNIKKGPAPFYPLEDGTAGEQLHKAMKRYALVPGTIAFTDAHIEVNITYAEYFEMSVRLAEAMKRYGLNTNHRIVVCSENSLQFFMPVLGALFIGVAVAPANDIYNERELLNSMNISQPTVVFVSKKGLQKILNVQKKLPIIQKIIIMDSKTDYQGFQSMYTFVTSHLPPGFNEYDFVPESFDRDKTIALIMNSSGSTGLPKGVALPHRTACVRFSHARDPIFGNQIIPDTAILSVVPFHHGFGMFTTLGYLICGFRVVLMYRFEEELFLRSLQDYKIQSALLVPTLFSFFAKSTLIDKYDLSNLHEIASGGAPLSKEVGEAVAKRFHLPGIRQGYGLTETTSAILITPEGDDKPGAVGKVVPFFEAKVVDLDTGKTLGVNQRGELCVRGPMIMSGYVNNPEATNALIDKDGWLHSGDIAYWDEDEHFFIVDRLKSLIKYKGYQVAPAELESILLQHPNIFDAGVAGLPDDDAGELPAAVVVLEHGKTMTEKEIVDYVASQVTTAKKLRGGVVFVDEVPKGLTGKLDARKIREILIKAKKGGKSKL
A549 tox-2 = toxic to A549 ARE-Fluc cells in Nrf2 counterscreen; A549 ARE-Fluc cells, cytotoxicity counterscreen; 1,400 tested, 2% active; Potency, µM (series often up to 46.1 µM), inactives show at the highest dose activity change, negative = cytotoxicity, most hits filed as inhibitors; shares compounds with Nrf2 inh;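 note: potency is the fitted concentration of half-maximal effect; cells exposed to compounds for 18 to 24 hours; % is set by controls: 0 for no effect and ±100 for the full control effect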
Nrf2 ARE inh = Nrf2 inhibition confirmed, A549 ARE-luciferase; shares compounds with Nrf2 inh; A549 ARE-firefly luciferase reporter, luminescence; Potency, µM (top dose mostly 46.1 µM), for the others: top-dose activity change, negative = inhibition, actives largely listed as inhibitors; 1,400 tested, 74% active; note: potency is the fitted concentration of half-maximal effect; % is set by controls: 0 for no effect and ±100 for the full control effect; nearly all actives have a fitted effect of over 65% in size
Starred values were filed as active, the others as inactive; ? = inconclusive; · = no result given; [ ] = remark or other dose. Most compounds without a hit are left out; they make up all but 2.3% or so of the library. Unless noted, calls come from the whole dose curve; as a rule, active = well fitted curve in the direction sought with a large enough effect; inconclusive = small, poorly fitted or top-dose-only effect, or another doubt; inactive = no such curve, though single readings can be large; an effect the other way counts as inactive or inconclusive.

SMILES	A549 tox-1	IL-2 act	Nrf2 inh	Nrf2 activator	FLuc counter 3	A549 tox-2	Nrf2 ARE inh
CCN(CC)S(=O)(=O)c1cccc(S(=O)(=O)N2CCCCC2)c1	-1.6%	-2.4	4.9%	-0.1%	·	·	·
Cc1cc(OCc2nc(N)nc(N)c2-c2ccc(Cl)c(Cl)c2)ccc1[N+](=O)[O-]	16.6%	-0.6	8.2µM*	11.4%	-9.8%	-3.9%	14.6µM*
COc1ccc(NC(=O)c2ccc(Cl)c(S(=O)(=O)N3CCc4ccccc4C3)c2)cn1	-11.3%	1.2	?	-0.7%	·	·	·
COc1ccc(NC(=O)CSc2nc(-c3ccco3)cc(C(F)(F)F)n2)cc1Cl	-10.2%	·	7.31µM*	3.8%	-0.5%	-4.8%	20.6µM*
COc1ccc(C(=O)Nc2ccc(Cl)c(S(=O)(=O)Nc3ccccc3OC)c2)cc1	-12.4%	-0.5	7.31µM*	0.4%	?	-10.3%	9.2µM*
COc1cccc(OC)c1C(=O)Nn1c(C2CCC2)nc2ccccc2c1=O	-2.6%	1.2	·	-0.3%	·	·	·
Cc1c(Cl)cccc1NC(=S)NCCC(c1ccccc1)c1ccccc1	-22.3%	-0.6	?	0.3%	·	·	·
S=C(NCC1CCCO1)NC1CCCCC1 (stereo not given)	-0.7%	0.2	-4.4%	5.3%	·	·	·
Cc1ccc2c(c1)[nH]c1c(N3CCN(Cc4ccccc4)CC3)ncnc12	?	-2.8	8.2µM*	-1.6%	-29.1%	?	11.6µM*
COc1ccc(C2c3ccc(OCc4ccccc4)cc3Oc3ncn(CCN4CCOCC4)c(=N)c32)cc1OC (stereo not given)	-6.7%	·	?	·	·	·	·
CN(Cc1ccccc1)C(=O)c1cccc(NC(=O)Cc2ccc(NC(=O)C3CCCN(C(=O)CCc4ccccc4)C3)cc2)c1 (stereo not given)	-1.6%	-0.4	?	6.2%	·	·	·
CCCC(=O)NC(c1ccccc1OC)c1ccc2cccnc2c1O (stereo not given)	?	-4.5	7.31µM*	4.7%	1.0%	-14.5%	9.2µM*
O=C(Nc1c(F)cccc1F)c1cnc(N2CCN(c3ccccn3)CC2)c2ccccc12	?	1.5	9.2µM*	-0.5%	-9.7%	-11.0%	?
S=C(NCCc1ccccc1)Nc1cccc2cnccc12	-24.0%	-2.8	3.66µM*	3.0%	0.0426µM*	-15.9%	2.59µM*
Cc1ccsc1CN(C(=O)c1oc2cc(Br)ccc2c1C)C1CCS(=O)(=O)C1 (stereo not given)	-18.4%	·	?	0.2%	·	·	·
CCC[n+]1c(/C=C/c2c(OC)cc(OC)cc2OC)ccc2ccccc21	·	·	·	·	-2.2%	7.31µM*	2.31µM*
COc1ccc(CN(C)C(=O)c2cccc(NC(=O)CC3SC(N4CCCCC4)=NC3=O)c2)c(OC)c1 (stereo not given)	-25.5%	-4.4	8.2µM*	-1.3%	-19.4%	-16.0%	6.51µM*
COc1cc2sc3ccc(C#Cc4ccc(N)cc4)cc3c(=O)c2cc1OC	-20.5%	-0.2	4.61µM*	4.6%	-21.9%	?	2.31µM*
Cc1ccc(CN(C(=O)COc2ccc(C(C)C)cc2)C2CCS(=O)(=O)C2)o1 (stereo not given)	10.2%	·	5.8%	4.7%	·	·	·
COc1ccc(C(CC(=O)Nc2cccc(C)c2C)N2Cc3ccccc3C2=O)cc1 (stereo not given)	-1.2%	·	-14.8%	0.1%	·	·	·
O=C(NCc1ccc(F)cc1)c1c(O)nc2ccccn2c1=O	1.1%	·	-6.2%	-1.0%	·	·	·
Cc1cccc(N2CCN(C(=O)c3cn(CC(C)C)c(=O)c4c3c3ccccc3n4C)CC2)c1C	-1.9%	·	10.7%	0.4%	·	·	·
S=C(NCc1ccccc1)Nc1cccc2cnccc12	-13.1%	8.0	2.59µM*	3.9%	-13.7%	-2.2%	7.31µM*
O=[N+]([O-])c1ccc(-c2ccc(S(=O)(=O)N3CCOCC3)cc2)cc1	-1.7%	0.5	0.3%	-0.9%	·	·	·
c1ccc2c(c1)CCN(c1ncnc3c1[nH]c1ccccc13)C2	-25.2%	-2.5	5.8µM*	1.9%	-24.4%	-10.2%	5.8µM*
SMILES	A549 tox-1	IL-2 act	Nrf2 inh	Nrf2 activator	FLuc counter 3	A549 tox-2	Nrf2 ARE inh
O=S(=O)(c1ccc2c(c1)OCCO2)N1CCN(S(=O)(=O)c2cccs2)CC1	-2.2%	·	-14.2%	·	·	·	·
CCOc1ccc(NC(=S)N(CCc2c(C)[nH]c3ccccc23)Cc2cccnc2)cc1	1.0%	-2.2	-2.4%	4.5%	·	·	·
O=C(Nc1ccc(S(=O)(=O)Nc2ccc(F)cc2)cc1)c1ccc(CN2CCOCC2)cc1	-17.9%	-2.3	3.66µM*	3.9%	-3.6%	-7.6%	·
CCOc1ccc(-c2nc(Cn3c(=O)cc(-c4ccccc4)c4c(C)nn(C)c43)c(C)o2)cc1	8.6%	·	5.8µM*	0.9%	-0.1%	-2.8%	13.9%
COc1ccc2[nH]c(=O)c3c(c2c1)OC(C)(C)C=C3	-18.5%	-2.2	8.2µM*	-1.3%	-13.5%	-23.3%	11.6µM*
CN(Cc1ccccc1)C1=CC(=[N+]2CCCCC2)CC(C)(C)C1	?	-3.0	4.61µM*	-0.1%	2.7%	-26.6%	0.82µM*
CCN(CC)S(=O)(=O)c1cc(NC(=O)c2ccc(-n3cncn3)c([N+](=O)[O-])c2)ccc1C	?	-4.8	4.11µM*	-0.6%	0.6%	-9.9%	6.51µM*
CCN1/C(=C/c2sc(-c3ccccc3C)c[n+]2C)Sc2ccccc21	?	-6.0	0.366µM*	9.1%	-0.5%	?	1.84µM*
CCCCCCCC(=O)OCC(=O)[C@@]1(O)CC[C@H]2[C@@H]3CCC4=CC(=O)CC[C@]4(C)[C@H]3[C@@H](O)C[C@@]21C	-1.2%	-0.1	0.461µM*	-1.0%	3.4%	-5.4%	0.326µM*
CSc1ccc(CCNC(=O)CCc2c(C)nc3c(c(C)nn3-c3ccccc3)c2C)cc1	2.2%	·	14.0%	0.6%	·	·	·
Cn1cccc/c1=N\c1cccc[n+]1C	-21.6%	0.3	2.91µM*	2.6%	-0.9%	-12.5%	5.8µM*
Cc1cccc(C2C=C(c3ccc(C)c(C)c3)Nc3nnnn32)c1 (stereo not given)	-1.0%	·	·	4.5%	·	·	·
COc1ccccc1N1CCN(C2=Nc3cccc4cccc2c34)CC1	?	-0.3	?	6.1%	·	·	·
Cc1cccc(S(=O)(=O)Nc2nc3ccccc3nc2NCc2ccco2)c1	3.6%	1.2	?	26.8%	·	·	·

Screening data (PubChem)
